The results in this text go back to PubChem BioAssay (EPA / NIEHS).

Calls of active or inactive are those of the source. How the source made its calls: active means hit-call score of the fitted dose curve at least 0.9, where 1 is the maximum; inactive means score below 0.9.

The assay in a line: CCTE_Shafer_MEA_acute_per_burst_spike_number_mean: CCTE's Neural Acute Assay for Average Number of Spikes Per Burst, Shafer Lab (AID 2284015).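 Further: hits are decreases in mean spikes per burst versus baseline.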 On the procedure:
CCTE_Shafer_MEA_acute assay is conducted using Axion Biosystems 48 well microelectrode array (MEA) plates and Maestro recording system. Each well of the MEA plate contains a grid of 16 microelectrodes embedded in the culture surface. Electrically active cells, such as neurons, can be cultured over the electrodes, and electrical activity in these cells can be recorded extracellularly. The spontaneous firing of neurons is captured from each electrode on a microsecond timescale providing both temporally and spatially precise data. […] The CCTE_Shafer_MEA_acute assay uses primary cultures of rat cortical neurons. As these cultures mature over time, neural networks develop functional activity and form cohesive networks in which electrical activity can be highly coordinated. Baseline 40-minute recordings are made on days post-plating 13 or 15, followed by a secondary 40-minute recording after chemical exposure.CCTE_Shafer_MEA_acute_per_burst_spike_number_mean is a component of the CCTE_Shafer_MEA_acute assay. It measures the average number of spikes (action potential firings) in a single-electrode burst (temporally-clustered group of spikes) during a recording in a microelectrode array (MEA) using Axion Biosystems Maestro 768 channel amplifier with the AxIS adaptive spike detector. The recordings before and after chemical treatment are used to calculate a percent change in the mean number of spikes per burst in each well.Data from the assay component CCTE_Shafer_MEA_acute_per_burst_spike_number_mean was analyzed into 1 assay endpoint. This assay endpoint, CCTE_Shafer_MEA_acute_per_burst_spike_number_mean, was analyzed in the negative analysis fitting direction relative to DMSO as the negative control and baseline of activity. Using a type of functional reporter, gain or loss-of-signal activity can be used to understand electrical activity.
Spontaneous activity in the cortical cultures was recorded using an Axion Biosystems Maestro 768 channel amplifier and Axion Integrated Studios (AxIS) v1.8 (or later) software. The amplifier recorded from all channels simultaneously (gain = 1200 x; sampling rate = 12.5 kHz/channel): raw signals were filtered with a Butterworth band-pass filter (300-5000 Hz), which filters out slower local field potentials leaving only fast potentials, i.e., "spikes", arising from extracellular currents associated with action potentials (Pine 2006; Wheeler and Nam 2011). On-line spike detection of filtered signals was conducted with the AxIS adaptive spike detector, using a threshold of 8x the root mean squared (rms) noise on each channel. Any electrodes with rms noise levels greater than 5 uV were grounded (e.g., no data were recorded). Once grounded, an electrode was grounded for the duration of the experiment. All recordings were conducted at 37 C. Wells were deemed usable if on the day of the exposure >/= 10 electrodes were active (defined as >/= 5 spikes/min). On DIV 13 or 15, a minimum of three wells from one cortical culture preparation were treated with each compound (0.03-40 uM). Prior to recording baseline activity, each mwMEA plate was placed in the Maestro at 37 C and allowed to sit for 20 min while firing rates stabilized. Baseline activity (40 min) was recorded before the addition of each compound. An additional 40 min of spontaneous activity was recorded in the presence of each compound. Changes in network parameters relative to baseline were assessed following compound treatment.
As to `CCC1(c2ccccc2)C(=O)N=C(O)NC1=O` (stereo unspecified), the call was inactive. Same read-out and setting: to `[N-]=[N+]=[N-]` belongs “inactive”; to `COCCOCCO`, “inactive”; to `ClC1=C(Cl)C2(Cl)C3C(Cl)C(Cl)CC3C1(Cl)C2(Cl)Cl` (stereo unspecified), “inactive”. In the case of `CCOc1ccc(C(C)(C)COCc2cccc(Oc3ccccc3)c2)cc1`, the outcome was inactive. As to `Cc1ccc(N)cc1N`, the molecule was classed as inactive.

With `CC(Cl)(Cl)C(=O)O`, the outcome was inactive. As to `CCC(C)(C)c1ccc(O)cc1`, the outcome was inactive.

Take `CCCCC(CC)COP(=O)(Oc1ccccc1)Oc1ccccc1` (stereo unspecified): the result was inactive. On the same count and under the same terms, to `Nc1ccc2ccccc2c1` belongs “inactive”. For the molecule `COP(=O)(CCC(=O)NCO)OC`, the AC50 was 0.145 µM (active).

With `c1ccc2c(c1)Nc1ccccc1S2`, the outcome was inactive. Turning to `CCOP(=S)(Oc1ccc([N+](=O)[O-])cc1)c1ccccc1` (stereo unspecified), the outcome was inactive.

Consider `O=C(O)C1C(C(=O)O)C2(Cl)C(Cl)=C(Cl)C1(Cl)C2(Cl)Cl` (stereo unspecified), for which the molecule was called inactive. Same read-out and setting: to `ClC(Cl)(Cl)c1ccccc1` belongs “inactive”. `CC(C)(C)c1ccccc1OP(=O)(Oc1ccccc1)Oc1ccccc1`: the AC50 was 7.23 µM (active).

For orientation: AC50 means the midpoint of the concentration-response curve, whichever way the signal moves.
